# Laboratory results from PubChem BioAssay (NCATS).
# “And” between values parts separate entries of the source, which are not always exact repeats. Identical values can stand only once. Results filed as inconclusive are left out. A call without a number means that no potency is given here. The source made the active and inactive calls. Unless noted, the call rests on the fitted dose curve.
# Experiments:
# [1] = biological target: Bile acid receptor (Homo sapiens) (UniProt Q96RI1); test: qHTS assay for small molecule agonists of farnesoid X receptor signaling (AID 588527); settings: HEK293T FXR-UAS-bla, beta-lactamase ratio, 16 h; activation: stronger effect = higher value
# In short: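 Quantitative HTS used FXR-UAS-bla HEK293T cells with 16 h compound incubation at 37 C. EC50 values came from concentration-response curves normalized to chenodeoxycholic acid.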
# [2] = biological target: Peroxisome proliferator-activated receptor delta (Homo sapiens) (UniProt Q03181); test: qHTS assay for small molecule agonists of peroxisome proliferator-activated receptor delta signaling (AID 588534)
# In short: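 Titration series tested in agonist mode on beta-lactamase reporter cells; 18 hrs at 37 C after a 5 hr pre-incubation. Readout: CCF4 fluorescence, 2 hrs RT. Hill equation gives EC50 and maximal response.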
# [3] = qHTS for Inhibitors of the Functional Ribonucleoprotein Complex (vRNP) of Lassa (LASV) Arenavirus: LASV Primary Screen - GLuc reporter signal (AID 1347082; calls by dose curve; tested in HEK293 reporter line; further: nearly all actives have a fitted effect of over 60% in size)
# [4] = qHTS for Inhibitors of the Functional Ribonucleoprotein Complex (vRNP) of Lassa (LASV) Arenavirus: Viability assay - alamar blue signal for LASV Primary Screen (AID 1347083; calls by dose curve; tested in HEK293 reporter line; further: nearly all actives have a fitted effect of over 80% in size)
# [5] = qHTS for Inhibitors of the Functional Ribonucleoprotein Complex (vRNP) of Lymphocytic Choriomeningitis Arenaviruses (LCMV): Viability assay - alamar blue signal for LCMV Primary Screen (AID 1347085; calls by dose curve; tested in HEK293 reporter line; further: nearly all actives have a fitted effect of over 80% in size)
# [6] = biological target: Nucleoprotein (Lymphocytic choriomeningitis virus (strain Armstrong)) (UniProt P09992); test: qHTS for Inhibitors of the Functional Ribonucleoprotein Complex (vRNP) of Lymphocytic Choriomeningitis Arenaviruses (LCMV): LCMV Primary Screen - GLuc reporter signal (AID 1347086); further: nearly all actives have a fitted effect of over 70% in size
# [7] = qHTS profiling for inhibitors of Plasmodium falciparum (3D7) proliferation (AID 743322);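 further: infected erythrocytes exposed to compound for 72 h before lysis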; settings: P. falciparum 3D7 proliferation; at 28.7 µM (top of the series)
# In short: (§1)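 Parasite DNA was quantified by SYBR Green I fluorescence (ex 485, em 535 nm) after overnight lysis in saponin/Triton buffer at room temperature. Cultures at 0.3% parasitemia and 2.5% hematocrit were first exposed to compound for 72 h at 37 C; signals were normalised to artemisinin (0.29 uM) and vehicle wells.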
# [8] = qHTS profiling for inhibitors of Plasmodium falciparum (DD2) proliferation (AID 743323; call rule not given here); settings: lower = more inhibition; at 28.7 µM (top of the series)
# In short: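 Parasite proliferation measured via DNA-dye fluorescence, as uninfected erythrocytes lack DNA. Cultures at 0.3% parasitemia and 2.5% hematocrit incubated 72 h with compound; signal scaled between vehicle and 0.29 uM artemisinin wells.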
# [9] = qHTS profiling for inhibitors of Plasmodium falciparum (HB3) proliferation (AID 743324; active means well fitted curve in the direction sought with a large enough effect; an effect the other way counts as inactive or inconclusive); settings: Plasmodium falciparum HB3 blood-stage proliferation; at 28.7 µM (top of the series)
# In short: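 SYBR Green fluorescence (485 ex/535 em) of lysed cultures, incubated overnight at room temperature in the dark, quantifies parasite DNA. Infected erythrocytes at 0.3% parasitemia and 2.5% hematocrit were exposed 72 h; values normalized to DMSO and 0.29 uM artemisinin controls.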
# [10] = qHTS profiling of the MIPE4 collection as inhibitors of Plasmodium falciparum (3D7) proliferation (AID 743344; call rule not given here); settings: P. falciparum 3D7 in erythrocytes, SYBR Green DNA fluorescence, 72 h; at 28.5 µM (top of the series) unless noted
# In short: as §1
# [11] = qHTS profiling of the MIPE4 collection as inhibitors of Plasmodium falciparum (DD2) proliferation (AID 743345; call rule not given here); settings: P. falciparum Dd2 in erythrocytes, SYBR Green DNA, 72 h; at 28.5 µM (top of the series) unless noted
# In short: as §1
# [12] = qHTS profiling of the MIPE4 collection as inhibitors of Plasmodium falciparum (DD2) proliferation (Rep 2) (AID 743346; call rule not given here); settings: P. falciparum Dd2 in erythrocytes, SYBR Green DNA, 72 h; at 28.5 µM (top of the series) unless noted
# In short: as §1
# [13] = biological target: Cytochrome P450 3A4 (Homo sapiens) (UniProt P08684); test: qHTS Assay for Inhibitors and Substrates of Cytochrome P450 3A4 (AID 884; active means well fitted curve in the direction sought with a large enough effect; an effect the other way counts as inactive or inconclusive; further: potency means the concentration at half of the fitted maximal effect; nearly all actives have a fitted effect of over 50% in size)
# In short: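 Luminescent readout of luciferin produced by CYP3A4 (20 nM) dealkylation of Luciferin-PPXE, 25 uM (its KM). NADPH-driven reaction ran 60 min at RT after 10 min compound preincubation; data scaled to 57 uM ketoconazole as 100% inhibition.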
# [14] = biological target: Cytochrome P450 3A4 (Homo sapiens) (UniProt P08684); test: qHTS Assay for Activators of Cytochrome P450 3A4 (AID 885; active means well fitted curve in the direction sought with a large enough effect; an effect the other way counts as inactive or inconclusive; further: nearly all actives have a fitted effect of over 65% in size)
# In short: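 Using 20nM recombinant human CYP3A4 in potassium phosphate (200mM), substrate Luciferin-PPXE at 25uM, luminescent luciferin detection followed a 60-min RT NADPH reaction; data scaled to 57 uM ketoconazole.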
# [15] = biological target: Glucocorticoid receptor (Homo sapiens) (UniProt P04150); test: qHTS assay for small molecule agonists of glucocorticoid receptor signaling (AID 588532; active means well fitted curve in the direction sought with a large enough effect in the signal ratio, with a control signal flat; the % refers to the signal ratio); settings: HeLa MMTV-bla, beta-lactamase ratio, agonist, 18 h; stronger effect = higher value; percent of dexamethasone control, DMSO zero
# In short: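 MMTV-bla HeLa, beta-lactamase reporter; medium with 1% charcoal/dextran-stripped FBS; cpds up to 92 uM, 18 h, 37 C; CCF4 readout 460/530 nm; Hill fit → EC50, efficacy vs 0.1 uM dexamethasone = 100%.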
# [16] = biological target: Vitamin D3 receptor (Homo sapiens) (UniProt P11473); test: qHTS assay for small molecule agonists of vitamin D receptor signaling (AID 588543)
# In short: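 VDR-UAS-bla HEK293T cells, 2000/well, 2% charcoal-stripped FBS; compound titration 16 h at 37 C; CCF4 beta-lactamase ratio read. Normalized to 50 nM 1-alpha,25-dihydroxyvitamin D3 (100%) and DMSO; Hill fit gives EC50, efficacy.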
# [17] = biological target: Voltage-gated inwardly rectifying potassium channel KCNH2 (Homo sapiens) (UniProt Q12809); test: qHTS Assay for Small Molecule Inhibitors of the Human hERG Channel Activity (AID 588834; active means well fitted curve in the direction sought with a large enough effect; an effect the other way counts as inactive or inconclusive;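 further: potency means the concentration at half of the fitted maximal effect; lower thallium flux fluorescence means stronger hERG block; nearly all actives have a fitted effect of over 50% in size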)
# In short: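 Thallium serves as surrogate for K+ influx through BacMam-delivered hERG in U2OS cells. Compounds are added for about 10 minutes after dye loading; stimulation buffer then starts flux, monitored kinetically on FDSS.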
# [18] = qHTS assay for small molecule agonists of the antioxidant response element (ARE) signaling pathway (AID 651741; active means well fitted activation curve with a large enough effect in the signal ratio; the % refers to the signal ratio; further: potency means the concentration at half of the fitted maximal effect)
# In short: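 Beta-lactamase reporter expression driven by the antioxidant response element in HepG2 cells was detected by fluorescence with LiveBLAzer B/G FRET substrate (2 h, room temperature) following 16 h compound treatment at 37 C.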
# [19] = qHTS assay for small molecule activators of the nuclear factor-kappa B (NF-kB) signaling pathway (AID 651749; active means well fitted activation curve with a large enough effect in the signal ratio; the % refers to the signal ratio); settings: NF-kB-bla ME-180 cells, beta-lactamase FRET ratio, 16 h; activation: stronger effect = higher value
# In short: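 Beta-lactamase reporter expression, controlled by NF-kB response elements in ME-180 cells, was quantified fluorometrically via FRET disruption; cells at 2,000/well had been incubated with 23 nL test compound for 16 hr.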
# [20] = qHTS assay for environmental chemicals that activate the Aryl hydrocarbon Receptor (AhR) signaling pathway (AID 651777; active means well fitted curve in the direction sought with a large enough effect; an effect the other way counts as inactive or inconclusive; further: nearly all actives have a fitted effect of over 15% in size); settings: 1A2-DRE human hepatoma cells, luciferase, 24 h; activation: stronger effect = higher value
# In short: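 Luminescence read-out: One-Glo added for 30 min at RT after 24 hr compound treatment (37 C, 5% CO2) of human hepatoma cells expressing a DRE/CYP1A2 promoter–luciferase reporter; increased signal indicates AhR activation.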
# [21] = biological target: Peroxisome proliferator-activated receptor alpha (Homo sapiens) (UniProt Q07869); test: qHTS assay for small molecule agonists of the peroxisome proliferator-activated receptor alpha (PPARalpha) signaling pathway (AID 651778; active means well fitted curve in the direction sought with a large enough effect; an effect the other way counts as inactive or inconclusive); settings: PathHunter PPARalpha complementation, chemiluminescence, 6 h; stronger effect = higher value
# In short: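 Cells plated at 2,000/well and held overnight at 37 C, 5% CO2, then compound added by pin tool for 6 hr; after PathHunter detection reagent and 60 min at room temperature, chemiluminescence from enzyme complementation was read.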
# Sequence of Bile acid receptor (Homo sapiens) (Q96RI1 whole entry, looked up): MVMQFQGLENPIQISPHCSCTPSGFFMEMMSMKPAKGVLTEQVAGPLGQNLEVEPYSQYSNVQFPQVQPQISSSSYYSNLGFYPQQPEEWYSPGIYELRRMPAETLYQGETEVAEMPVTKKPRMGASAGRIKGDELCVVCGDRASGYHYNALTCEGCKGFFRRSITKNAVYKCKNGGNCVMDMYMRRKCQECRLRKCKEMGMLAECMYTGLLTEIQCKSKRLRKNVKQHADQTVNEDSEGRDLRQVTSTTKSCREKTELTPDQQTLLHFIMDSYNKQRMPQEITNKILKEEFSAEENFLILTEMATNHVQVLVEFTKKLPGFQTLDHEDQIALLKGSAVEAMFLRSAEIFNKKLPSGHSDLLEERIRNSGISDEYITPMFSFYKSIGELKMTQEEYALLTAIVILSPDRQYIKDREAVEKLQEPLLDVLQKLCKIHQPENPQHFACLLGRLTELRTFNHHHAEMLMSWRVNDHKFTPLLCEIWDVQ
# Sequence of Nucleoprotein (Lymphocytic choriomeningitis virus (strain Armstrong)) (P09992 whole entry, looked up): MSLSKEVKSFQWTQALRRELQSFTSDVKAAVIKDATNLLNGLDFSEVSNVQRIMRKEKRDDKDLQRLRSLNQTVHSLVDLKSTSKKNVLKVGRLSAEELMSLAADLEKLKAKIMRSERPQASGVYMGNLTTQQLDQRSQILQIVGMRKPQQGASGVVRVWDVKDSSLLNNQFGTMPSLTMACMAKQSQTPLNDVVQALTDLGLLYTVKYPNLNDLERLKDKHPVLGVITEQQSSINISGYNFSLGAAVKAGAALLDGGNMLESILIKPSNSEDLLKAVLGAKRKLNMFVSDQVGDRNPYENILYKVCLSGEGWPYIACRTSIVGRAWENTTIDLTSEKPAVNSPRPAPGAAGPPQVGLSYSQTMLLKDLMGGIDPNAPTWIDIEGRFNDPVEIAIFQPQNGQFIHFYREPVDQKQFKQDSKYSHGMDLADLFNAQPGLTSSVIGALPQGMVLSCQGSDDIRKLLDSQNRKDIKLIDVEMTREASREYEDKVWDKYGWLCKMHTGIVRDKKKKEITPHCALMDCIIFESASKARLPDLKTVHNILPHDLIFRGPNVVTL
# Sequence of Peroxisome proliferator-activated receptor delta (Homo sapiens) (Q03181 whole entry, looked up): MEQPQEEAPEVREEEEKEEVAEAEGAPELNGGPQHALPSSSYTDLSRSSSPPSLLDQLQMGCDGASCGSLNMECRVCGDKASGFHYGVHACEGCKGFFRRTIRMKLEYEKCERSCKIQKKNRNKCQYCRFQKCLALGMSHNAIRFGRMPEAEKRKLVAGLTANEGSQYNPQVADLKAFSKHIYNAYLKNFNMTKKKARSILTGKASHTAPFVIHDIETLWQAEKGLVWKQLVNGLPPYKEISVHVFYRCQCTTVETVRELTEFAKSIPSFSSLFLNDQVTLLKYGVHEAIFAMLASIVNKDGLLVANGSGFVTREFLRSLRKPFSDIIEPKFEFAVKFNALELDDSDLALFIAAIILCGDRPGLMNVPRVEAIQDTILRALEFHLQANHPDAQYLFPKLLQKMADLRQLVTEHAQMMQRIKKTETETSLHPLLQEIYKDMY
# Sequence of Cytochrome P450 3A4 (Homo sapiens) (P08684 whole entry, looked up): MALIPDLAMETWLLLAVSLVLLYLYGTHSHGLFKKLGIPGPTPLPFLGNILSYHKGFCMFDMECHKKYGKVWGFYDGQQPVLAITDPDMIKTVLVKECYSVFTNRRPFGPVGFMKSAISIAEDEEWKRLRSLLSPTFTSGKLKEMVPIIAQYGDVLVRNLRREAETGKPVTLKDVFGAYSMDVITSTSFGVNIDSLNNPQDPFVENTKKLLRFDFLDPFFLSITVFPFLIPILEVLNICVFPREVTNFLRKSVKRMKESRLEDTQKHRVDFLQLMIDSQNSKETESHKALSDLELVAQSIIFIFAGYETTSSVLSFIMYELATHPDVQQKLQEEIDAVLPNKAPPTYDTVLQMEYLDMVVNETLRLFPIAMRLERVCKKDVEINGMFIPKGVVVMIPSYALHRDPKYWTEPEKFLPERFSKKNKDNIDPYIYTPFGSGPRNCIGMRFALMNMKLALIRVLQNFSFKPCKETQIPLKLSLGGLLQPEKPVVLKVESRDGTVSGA
# Sequence of Vitamin D3 receptor (Homo sapiens) (P11473 whole entry, looked up): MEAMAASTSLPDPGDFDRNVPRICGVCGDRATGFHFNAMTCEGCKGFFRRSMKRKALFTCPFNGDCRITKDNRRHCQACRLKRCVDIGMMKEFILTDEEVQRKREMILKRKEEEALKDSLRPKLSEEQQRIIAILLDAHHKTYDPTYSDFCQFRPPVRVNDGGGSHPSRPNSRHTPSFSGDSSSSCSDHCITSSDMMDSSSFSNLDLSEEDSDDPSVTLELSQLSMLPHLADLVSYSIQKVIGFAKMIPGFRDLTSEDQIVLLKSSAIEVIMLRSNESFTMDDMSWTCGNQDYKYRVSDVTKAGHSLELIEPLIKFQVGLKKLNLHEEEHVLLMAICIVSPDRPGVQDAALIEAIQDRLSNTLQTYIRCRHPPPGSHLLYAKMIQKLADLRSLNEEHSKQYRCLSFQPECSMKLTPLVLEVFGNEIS
# Sequence of Glucocorticoid receptor (Homo sapiens) (P04150 whole entry, looked up): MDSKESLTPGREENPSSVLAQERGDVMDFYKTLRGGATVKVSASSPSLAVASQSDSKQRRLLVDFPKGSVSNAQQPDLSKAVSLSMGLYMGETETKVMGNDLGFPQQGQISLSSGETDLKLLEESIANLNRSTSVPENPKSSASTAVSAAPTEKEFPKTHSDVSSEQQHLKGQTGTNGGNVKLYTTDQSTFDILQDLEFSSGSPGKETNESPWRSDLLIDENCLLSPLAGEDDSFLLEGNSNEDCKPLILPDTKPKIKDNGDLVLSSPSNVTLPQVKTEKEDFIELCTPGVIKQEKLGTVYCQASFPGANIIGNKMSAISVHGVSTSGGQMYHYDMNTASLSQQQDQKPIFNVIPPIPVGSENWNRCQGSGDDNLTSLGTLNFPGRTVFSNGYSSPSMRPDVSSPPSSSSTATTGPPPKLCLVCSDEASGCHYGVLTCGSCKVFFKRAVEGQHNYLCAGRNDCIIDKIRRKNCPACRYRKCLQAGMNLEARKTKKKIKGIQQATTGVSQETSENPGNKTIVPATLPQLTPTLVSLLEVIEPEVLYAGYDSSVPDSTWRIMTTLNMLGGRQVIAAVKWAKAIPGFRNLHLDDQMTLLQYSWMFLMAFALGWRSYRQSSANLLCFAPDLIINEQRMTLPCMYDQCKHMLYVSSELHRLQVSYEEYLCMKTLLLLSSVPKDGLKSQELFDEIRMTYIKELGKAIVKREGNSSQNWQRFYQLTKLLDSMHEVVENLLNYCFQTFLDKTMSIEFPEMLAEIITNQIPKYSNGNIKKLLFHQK
# Sequence of Voltage-gated inwardly rectifying potassium channel KCNH2 (Homo sapiens) (Q12809 whole entry, looked up): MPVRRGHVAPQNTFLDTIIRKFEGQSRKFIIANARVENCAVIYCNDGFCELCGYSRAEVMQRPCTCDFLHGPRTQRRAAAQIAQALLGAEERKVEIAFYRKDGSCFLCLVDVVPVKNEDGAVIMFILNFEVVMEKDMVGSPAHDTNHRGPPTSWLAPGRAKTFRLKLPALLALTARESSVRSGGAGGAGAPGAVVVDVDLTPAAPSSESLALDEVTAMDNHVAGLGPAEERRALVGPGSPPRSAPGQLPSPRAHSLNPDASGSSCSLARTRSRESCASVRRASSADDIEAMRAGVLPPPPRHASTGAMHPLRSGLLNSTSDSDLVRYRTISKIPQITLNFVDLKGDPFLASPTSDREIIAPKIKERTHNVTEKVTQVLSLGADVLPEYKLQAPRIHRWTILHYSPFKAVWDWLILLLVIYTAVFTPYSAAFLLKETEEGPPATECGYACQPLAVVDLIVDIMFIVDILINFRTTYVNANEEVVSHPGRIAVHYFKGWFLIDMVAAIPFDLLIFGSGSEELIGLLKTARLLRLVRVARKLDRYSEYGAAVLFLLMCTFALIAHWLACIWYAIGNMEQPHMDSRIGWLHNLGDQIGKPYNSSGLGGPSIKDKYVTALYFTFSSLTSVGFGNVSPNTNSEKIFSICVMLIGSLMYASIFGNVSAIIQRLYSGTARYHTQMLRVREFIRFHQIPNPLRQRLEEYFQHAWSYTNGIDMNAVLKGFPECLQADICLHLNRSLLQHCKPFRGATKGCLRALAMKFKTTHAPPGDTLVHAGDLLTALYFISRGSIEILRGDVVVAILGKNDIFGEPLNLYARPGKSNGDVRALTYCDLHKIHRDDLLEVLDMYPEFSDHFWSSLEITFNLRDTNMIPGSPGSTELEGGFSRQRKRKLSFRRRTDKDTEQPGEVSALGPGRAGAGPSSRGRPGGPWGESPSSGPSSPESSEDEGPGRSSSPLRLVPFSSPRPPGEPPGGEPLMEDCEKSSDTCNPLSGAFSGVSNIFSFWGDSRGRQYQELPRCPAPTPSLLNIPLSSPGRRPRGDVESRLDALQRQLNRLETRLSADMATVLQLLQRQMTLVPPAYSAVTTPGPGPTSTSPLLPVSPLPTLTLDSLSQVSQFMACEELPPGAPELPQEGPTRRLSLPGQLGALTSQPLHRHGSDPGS
# Sequence of Peroxisome proliferator-activated receptor alpha (Homo sapiens) (Q07869 whole entry, looked up): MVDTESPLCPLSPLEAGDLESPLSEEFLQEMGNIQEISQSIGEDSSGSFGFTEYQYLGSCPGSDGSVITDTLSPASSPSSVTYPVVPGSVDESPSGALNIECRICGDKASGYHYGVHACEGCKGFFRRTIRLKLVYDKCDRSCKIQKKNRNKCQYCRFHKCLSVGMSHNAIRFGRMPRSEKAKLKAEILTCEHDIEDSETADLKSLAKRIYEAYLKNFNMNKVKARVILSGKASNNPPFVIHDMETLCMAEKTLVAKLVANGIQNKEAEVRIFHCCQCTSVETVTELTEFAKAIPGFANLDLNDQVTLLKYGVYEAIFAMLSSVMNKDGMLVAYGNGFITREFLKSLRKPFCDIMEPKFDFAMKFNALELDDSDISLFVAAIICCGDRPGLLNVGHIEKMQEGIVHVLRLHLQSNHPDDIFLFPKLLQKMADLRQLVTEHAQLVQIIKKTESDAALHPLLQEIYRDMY
structure (smiles),measurement,setting,value
O=C(O)c1cc(O)c2ccccc2c1O,activation,[1],1.64% (inactive)
same,Potency,[2],inactive
same,Potency,[3],inactive
same,Potency,[4],inactive
same,Potency,[5],inactive
same,Potency,[6],inactive
CCNc1nc(N)nc(Cl)n1,Potency,[2],inactive
same,Potency,[3],inactive
same,Potency,[4],inactive
same,Potency,[5],inactive
same,Potency,[6],inactive
CC(=O)N(O)CCCP(=O)(O)O,remaining parasite growth % (stronger effect = lower value),[7],13.5%
same,"activity, percent of control",[8],10.8%
same,"remaining proliferation (% of control), lower = more inhibition",[9],8.45%
same,"parasite growth, % of DMSO control",[10],13.6%
same,"parasite growth remaining, % of DMSO control (lower = more inhibition)",[11],18.6%
same,"parasite growth, % of control (lower = inhibition)",[12],18.1%
same,Potency,[3],inactive
same,Potency,[4],inactive
same,Potency,[5],inactive
same,Potency,[6],inactive
NCCO/C=C/[C@H](N)C(=O)O,activation,[1],4.46% (inactive)
same,Potency,[2],inactive
same,Potency,[3],inactive
same,Potency,[4],inactive
same,Potency,[5],inactive
same,Potency,[6],inactive
CC(C)Nc1nc(N)nc(Cl)n1,Potency,[2],inactive
same,Potency,[3],inactive
same,Potency,[4],inactive
same,Potency,[5],inactive
same,Potency,[6],inactive
C=C1C[C@@]2(O)O[C@@]3(C[C@H]2C(C)C)[C@H](C)CC[C@H]13,"parasite growth, % of DMSO control",[10],70.7%
same,"parasite growth remaining, % of DMSO control (lower = more inhibition)",[11],75.7%
same,"parasite growth, % of control (lower = inhibition)",[12],48.2%
same,Potency,[3],inactive
same,Potency,[4],inactive
same,Potency,[5],inactive
same,Potency,[6],inactive
CC(C)=CCCC(C)CCO (stereo not drawn),Potency,[2],inactive
same,Potency,[3],inactive
same,Potency,[4],inactive
same,Potency,[5],inactive
same,Potency,[6],inactive
CNC1[C@H](O)C(O[C@@H]2C(O)C(O[C@H]3O[C@H]([C@@H](C)NC)CC[C@H]3N)[C@@H](N)C[C@H]2N)OC[C@]1(C)O (stereo partly drawn),"parasite growth, % of DMSO control",[10],93.1%
same,"parasite growth remaining, % of DMSO control (lower = more inhibition)",[11],103%
same,"parasite growth, % of control (lower = inhibition)",[12],111%
same,Potency,[3],inactive
same,Potency,[4],inactive
same,Potency,[5],inactive
same,Potency,[6],inactive
c1ccc(CSCc2ccccc2)cc1,Potency,[2],inactive
same,Potency,[3],inactive
same,Potency,[4],inactive
same,Potency,[5],inactive
same,Potency,[6],inactive
O=C(OCc1ccccc1)c1ccccc1O,Potency,[2],inactive
same,Potency,[3],inactive
same,Potency,[4],inactive
same,Potency,[5],inactive
same,Potency,[6],inactive
C[C@H]1[C@H](NC(=O)C(=NOC(C)(C)C(=O)O)c2csc(N)n2)C(=O)N1S(=O)(=O)O,"parasite growth, % of DMSO control",[10],97.7%
same,"parasite growth remaining, % of DMSO control (lower = more inhibition)",[11],91.7%
same,"parasite growth, % of control (lower = inhibition)",[12],91.7%
same,Potency,[3],inactive
same,Potency,[4],inactive
same,Potency,[5],inactive
same,Potency,[6],inactive
C=CCCCCCCCCCCCC,Potency,[2],inactive
same,Potency,[3],inactive
same,Potency,[4],inactive
same,Potency,[5],inactive
same,Potency,[6],inactive
CCCCCCCCCCCCCCCCCC(N)=O,activation,[1],1.8% (inactive)
same,Potency,[2],inactive
same,Potency,[3],inactive
same,Potency,[4],inactive
same,Potency,[5],inactive
same,Potency,[6],inactive
c1ccc(Nc2cccc3ccccc23)cc1,Potency,[13],31.6 µM (active)
same,Potency,[14],inactive
same,activation,[15],4.55% (inactive)
same,Potency,[2],inactive
same,Potency,[16],inactive
same,Potency,[17],28.2 µM (active)
same,Potency,[18],42.2 µM (active) and 24.3 µM (active)
same,activation,[19],-0.293% (inactive)
same,activation,[20],4.97% (inactive)
same,max response,[21],-0.23% (inactive)
same,Potency,[3],inactive
same,Potency,[4],inactive
same,Potency,[5],inactive
same,Potency,[6],inactive
